# Assay outcomes as filed in PubChem.
# D3 antag = D3 dopamine receptor (human) antagonism; P35462; D3R cells, DiscoveRx beta-arrestin luminescence, antagonist mode; stronger effect = lower value; max response, negative = inhibition, %; 2.5% of 360,000 active; in the data active = max response below about -50%; inconclusive = no clear call, values can overlap the other calls; note: % is set by controls: 0 for no effect and ±100 for the full control effect
# Target sequence (P35462 whole entry, looked up): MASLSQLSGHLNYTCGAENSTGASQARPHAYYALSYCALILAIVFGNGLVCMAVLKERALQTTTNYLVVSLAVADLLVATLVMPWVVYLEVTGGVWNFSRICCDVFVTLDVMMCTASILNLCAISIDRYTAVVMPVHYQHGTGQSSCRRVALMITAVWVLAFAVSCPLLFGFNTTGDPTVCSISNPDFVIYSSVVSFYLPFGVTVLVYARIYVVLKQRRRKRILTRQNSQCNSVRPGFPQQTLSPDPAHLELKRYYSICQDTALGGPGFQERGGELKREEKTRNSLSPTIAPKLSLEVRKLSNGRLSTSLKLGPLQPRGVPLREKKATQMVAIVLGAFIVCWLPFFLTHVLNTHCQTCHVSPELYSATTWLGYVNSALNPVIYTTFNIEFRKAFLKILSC
#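 Cells plated overnight at 1500 cells/well, then exposed to library compounds with dopamine controls for 90 minutes at 37 degrees C. DiscoveRx reagent added for 30–60 minutes at room temperature; luminescence read, quantitative HTS format.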
# DRD3 agonist = agonists of human D3 dopamine receptor; P35462; D3R DiscoveRx beta-arrestin cells, luminescence, 90 min; max activation, %; 0.58% of 410,000 active; in the data active = max activation above about 30%; note: 0% is about no effect
#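 Agonist-mode cell screen: cells plated at 1500/well and incubated overnight at 37 °C, then exposed to library compounds for 90 min at 37 °C. Detection reagent was added for 30–60 min at room temperature, and luminescence was read.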
# ATXN viability = cell viability loss in ATXN counter-screen | S2 cells (HEK-293 line with an ATXN2-luciferase reporter) viability, CellTiter-Fluor protease fluorescence, 24 h | Potency, µM (doses to about 56.7 µM), usual class: cytotoxic | 0.49% of 400,000 active; note: potency is the fitted concentration of half-maximal effect; nearly all actives have a fitted effect of over 40% in size
# ATXN2 expr inh = ATXN2 expression inhibition; HEK-293 ATXN2-luciferase reporter, luminescence, 24 h; Potency, µM (titrated, usually from 57 µM), inactives show top-dose activity change, negative = inhibition, actives largely listed as inhibitors; 0.72% of 360,000 active; AID 1745845; note: potency is the fitted concentration of half-maximal effect; % is set by controls: 0 for no effect and ±100 for the full control effect; nearly all actives have a fitted effect of over 55% in size
#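 qHTS (up to 57 uM final) was run with 24 h compound exposure of reporter cells at 37 °C. Each well was multiplexed: SteadyGlo luminescence measured ATXN2-luciferase expression after a fluorogenic Gly-Phe-AFC viability readout (25 uM final).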
# IL-1B inflam inh = inhibitors of inflammasome signaling (IL-1 beta secretion) | THP-1 LPS/ATP IL-1B secretion, AlphaLISA, 16 h; stronger effect = lower value | activity change, % at 57.5 µM | 4.7% of 360,000 active; in the data active = activity change below about -50%; inconclusive = mostly about -30% to -49%; note: % is set by controls: 0 for no effect and ±100 for the full control effect
#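 THP-1 cells pretreated 1 hr with compounds (up to 57.5 uM final), then stimulated with LPS (250 ng/mL final) plus ATP (1.25 mM final); secreted IL-1B measured by AlphaLISA after 16 hr, decreased signal indicating inhibition.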
# a7 integrin act = activates integrin-mediated alleviation for muscular dystrophy; alpha7betagal myoblasts, beta-gal FDG fluorescence, 48 h; Potency, µM (series often up to 38.3 µM), without a hit: at the highest dose activation, actives largely listed as activators; 0.064% of 350,000 active;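 note: potency is the fitted concentration of half-maximal effect; 100% = response of the positive control SU9516; nearly all actives have a fitted effect of over 60% in size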
#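 alpha7betagal+/- myoblasts (passage 13, 250/well) treated 48 h at 37C with compounds at 1:260 dilution of DMSO stock. Lysed, then beta-galactosidase activity read as FDG fluorescence (ex 480/em 540) after 30 min, with pre-read for autofluorescence.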
# Numbers without * were called inactive; i = inactive; u = inconclusive; x = no result given; ! = repeats disagree; [ ] = remark or other dose. Shown are actives, neighbours in structure and some others; about 7% of the full set was active somewhere. Unless noted, calls come from the whole dose curve; as a rule, active = well fitted curve in the direction sought with a large enough effect; inconclusive = small, poorly fitted or top-dose-only effect, or another doubt; inactive = no such curve, though single readings can be large; an effect the other way counts as inactive or inconclusive.
SMILES,D3 antag,DRD3 agonist,ATXN viability,ATXN2 expr inh,IL-1B inflam inh,a7 integrin act
CC1CCC(NC(=O)c2ccc(NS(=O)(=O)c3ccc4[nH]c(=O)[nH]c4c3)cc2)CC1 (stereo not given),-4.4,-5.1,u,24.3%,-9.8,10.6%
CC1CCN(C(=O)CN2C(=O)NC3(CCC(C)CC3)C2=O)CC1 (stereo not given),3.1,4.5,i,-6.0%,2.3,0.0%
COc1ccc(C(=O)Nc2ccc(S(=O)(=O)N(C)c3ccccc3)cc2)cc1,0.4,-2.2,i,-1.2%,-64.7*,-9.4%
CCN1CSC(=S)N(Cc2ccccc2)C1,-24.1,2.8,i,-5.7%,-100.2*,-44.7%
CCCOC(=O)c1ccc(NC(=O)c2cnccn2)cc1,-13.7,3.0,i,15.8%,9.3,7.8%
CCCC(=O)N1CCN(c2nc3ccc(Br)cc3s2)CC1,15.8,0.8,u,x,-22.9,0.0%
CCC[C@H](CN[C@@H](CNC)[C@H](C)CC)NCCc1cc(C(F)(F)F)cc(C(F)(F)F)c1,-6.9,2.5,x,u,-99.7*,-11.9%
COc1ccc(CNC(=O)C2CCCN(S(=O)(=O)N(C)c3ccc(F)cc3)C2)cc1OC (stereo not given),x,8.6,x,x,x,x
Cn1c(=O)c2c(nc(SCCN3CCCCC3)n2Cc2ccc(Cl)cc2)n(C)c1=O,-51.3*,0.8,i,-1.7%,-10.8,-26.9%
C=CCN(CC=C)C(=O)c1cccc(OC2CCN(CC(C)(C)C)CC2)c1,8.4,-2.6,u,-18.9%,22.5,u
COc1cc(CNCCc2ccc(S(N)(=O)=O)cc2)ccc1OCc1ccc(Cl)cc1,2.8,4.2,22.4µM*,17.8µM*,-78.0*,-65.1%
CN(Cc1ccccc1)c1cc(Cl)nc(N)n1,-9.6,38.4*,i,-1.1%,-19.0,-36.3%
OC1c2cc(Br)ccc2N=C2CCCN21 (stereo not given),-2.6,-3.1,15.8µM*,x,-97.5*,-74.1%
COc1ccc(-c2nnc(NC(=O)Cc3ccccc3)o2)cc1,-6.3,-3.6,i,x,-1.7,-2.7%
O=C(NCC1CCCO1)c1c[nH]c2ccc(S(=O)(=O)Nc3cccc(C(F)(F)F)c3)cc2c1=O (stereo not given),x,-4.6,x,x,x,x
COc1ccc(-n2cnnc2SCC(=O)c2cc(C)n(Cc3cccs3)c2C)cc1,-23.5,-8.1,i,30.5%,-64.9*,-6.6%
COc1ccc(CC(C)N2CCN(Cc3ccccc3)CC2)c(OC)c1 (stereo not given),-84.2*,-39.5,i,-25.6%,-9.4,-9.2%
CCn1c(C(=O)N2CCc3ccccc3C2)cc2sccc21,0.0,-6.0,i,-12.9%,-1.1,-5.6%
O=C(C1=C[C@@H](c2ccc(Br)cc2)C[C@@H](OCCCCO)O1)N1CCN(Cc2ccc3c(c2)OCO3)CC1,1.5,-3.6,u,u,u,-24.5%
CCC(=O)OCCNc1cc(Sc2nccn2C)c2nonc2c1[N+](=O)[O-],-101.5*,-16.5,x,u,-67.5*,-50.5%
CSc1ccc(/C=C2\CCn3c2nc2cc(C(=O)O)ccc2c3=O)cc1,u,-11.0,x,-9.7%,51.5,33.4%
O=C(N/N=C/c1ccco1)c1cccc(S(=O)(=O)Nc2ccccc2Cl)c1,-11.6,-12.3,i,-2.8%,0.4,13.0%
CCOc1ccc(NCc2ccccc2OCc2cccc(F)c2)cc1,u,-9.1,i,3.9%,-54.3*,21.1%
CN1CCN(C2Cc3cc(F)ccc3Sc3ccc(Cl)cc32)CC1 (stereo not given),-119.7*,-21.8,u,x,u,-63.1%
Cc1ccc(C(=O)C2=C(O)C(=O)N(Cc3ccccc3)C2c2cccnc2)o1 (stereo not given),31.4,11.2,i,-16.3%,20.7,-24.8%[7.66 µM]
SMILES,D3 antag,DRD3 agonist,ATXN viability,ATXN2 expr inh,IL-1B inflam inh,a7 integrin act
CCC(C(=O)N1CCN(c2cccc(Cl)c2)CC1)c1ccccc1 (stereo not given),-59.0*,0.4,i,-12.6%,-64.1*,-54.7%
O=C(NC(NC(=S)Nc1ccc(Cl)c(Cl)c1)C(Cl)(Cl)Cl)c1ccco1 (stereo not given),-14.3,-21.7,i,u,-62.6*,-22.5%
N#CC1=C(N)SC(N)=C(C#N)C1c1cccc(O)c1,-19.9,-8.5,i,4.1%,10.1,13.8%
O=C(Nc1cccc(S(=O)(=O)N2CCOCC2)c1)c1ccc(=O)[nH]c1,-8.4,-2.1,i,13.9%,20.3,27.6%
COc1ccc(C(=O)NCCSCc2ccccc2)cc1OC,-51.1*,11.0,i,2.7%,2.1,-7.3%
Cc1cc(C(=O)N/N=C\c2ccc(COc3ccc([N+](=O)[O-])cc3)o2)ccc1[N+](=O)[O-],-4.3,2.4,u,-37.8%,2.4,9.8%
CC(C)(O)C#Cc1ccc(C(=O)N2CCC(C(N)=O)(N3CCCCC3)CC2)o1,-11.0,-7.6,i,4.0%,0.0,16.9%
COc1ccc(C(=O)N/C(=C/c2cccnc2)C(=O)N2CCOCC2)cc1OC,1.4,17.1,i,12.8%,-0.1,-7.4%
COc1ccc(C(CNC(=O)COc2cc(C)c(Cl)c(C)c2)N2CCCCC2)cc1 (stereo not given),-91.7*,-23.6,u,u,u,7.3%
COc1ccc(C(=O)N2CCN(C(=O)Cc3ccccc3)CC2)cc1OC,-5.3,-21.7,i,0.2%,17.7,15.8%
O=C(/C=C/c1ccc(Br)cc1)NCc1cccs1,-2.4,-5.1,i,39.8%,-13.2,-1.6%
O=Nc1ccc(NOC(=O)c2ccccc2Br)cc1,-9.0,-10.4,i,7.7%,-19.0,12.4%
COc1ccc(C(c2nnnn2Cc2ccccc2)N2CCN(C(=O)c3ccco3)CC2)cc1 (stereo not given),-6.8,-3.1,i,2.3%,-8.3,23.5%
COc1ccccc1Nc1ncc(C(=O)N2CCN(Cc3ccc(OC)c(OC)c3OC)CC2)c2ccccc12,33.7,3.6,i,-31.4%,-72.6*,u
COc1cc2ncc(C(=O)c3ccccc3)c(N3CCN(Cc4ccccc4)CC3)c2cc1OC,-2.3,-22.2,u,0.0%,-77.5*,5.4%
CCCC(=O)Nc1nc2ccc(OC)cc2s1,30.4,5.5,i,40.2%,10.8,16.8%
CCCN(C(=O)c1ccc(S(=O)(=O)N2CCCC2)cc1)C1CCS(=O)(=O)C1 (stereo not given),-20.2,6.1,i,-10.9%,-3.2,5.01µM*
C/C(=N\N=C(N)N)c1ccc(C)c(C)c1,-1.3,-14.4,i,-3.6%,u,-45.3%
COc1ccccc1NC(=O)NCc1ccco1,-7.5,3.4,i,8.1%[11.3 µM],-67.9*,7.4%
O=C(Cc1cccc2ccccc12)N/N=C/c1ccc(OC(=O)/C=C/c2ccco2)cc1,20.3,11.8,i,-0.4%,u,0.0%
Cn1cnc(S(=O)(=O)N2CCCCC2c2cc(C(=O)Nc3cccc(C#N)c3)no2)c1 (stereo not given),-80.0*,-22.1,i,2.8%,-21.8,x
